Only some compounds are listed: those with a hit (about 19% of all), similar ones and a draw of the others.
HT1080NT lethal – kills 2HG-producing HT-1080-NT fibrosarcoma cells; Potency, µM (highest dose often 46.1 µM), for inactives: top-dose activity, negative = less viability, usual class: cytotoxic; HT-1080-NT fibrosarcoma viability, CellTiter-Glo ATP luminescence, 48 h; AID 686970; 1.6% of 360,000 active;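 also: NT is the 2HG producing partner of a matched IDH1 knockdown line; potency is read from the fitted curve at half-maximal effect; 0% = DMSO-treated cells and -100% = media-only wells without cells; nearly all actives have a fitted effect of over 55% in size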
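Read-out is CellTiter-Glo luminescence after 10 minutes at room temperature, following 48 hours' compound treatment of HT-1080-NT cells (750 cells/well, RPMI, 5% FBS, 37 degrees C).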
TDP1 cell CPT – growth inhibition of DT40 Tdp1-/-;hTDP1 cells with camptothecin (screen for TDP1 inhibitors); chicken DT40 Tdp1-/-;hTDP1 cells + 20 nM CPT, ATP luminescence, 48 h; Potency, µM (highest dose often 46.2 µM), inactives show top-dose activity change, negative = growth inhibition, usual class: inhibitors; 12% of 420,000 active; AID 686979; also: potency is read from the fitted curve at half-maximal effect; nearly all actives have a fitted effect of over 55% in size
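Chicken DT40 Tdp1-/- cells stably complemented with human TDP1 were seeded at 400 cells/well in medium containing 20 nM camptothecin, exposed to pin-transferred compounds, and grown at 37 °C for at least 48 hr. Viability was read as ATP luminescence.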
TDP1 cell noCPT – qHTS for Inhibitors of human tyrosyl-DNA phosphodiesterase 1 (TDP1): qHTS in cells in absence of CPT | Potency, µM (titrated, usually from 46.2 µM), inactives show top-dose activity change, negative = growth inhibition, usual class: inhibitors | DT40 Tdp1-/- hTDP1 cells, no CPT, ATP luminescence, 48 h | 15% of 420,000 active; also: potency is read from the fitted curve at half-maximal effect; nearly all actives have a fitted effect of over 55% in size
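Stably hTDP1-transfected Tdp1-null chicken DT40 cells were treated with library compounds minus camptothecin and grown for at least 48 hr at 37 °C, after which cellular ATP was quantified by luminescence.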
IL1B secr inh – inflammasome signaling inhibition, IL-1 beta readout. THP-1 LPS/ATP IL-1B secretion, AlphaLISA, 16 h; active compounds read low. activity change, % at 57.5 µM. 4.7% of 360,000 active; in the data active = activity change below about -50%; inconclusive = mostly about -30% to -49%
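Secreted IL-1B measured by AlphaLISA bead assay after 16 h compound exposure of THP-1 cells; compounds (final up to 57.5 uM) added 1 h before LPS (250 ng/mL) and ATP (1.25 mM) stimulation; lower signal means less secretion.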
HT1080 IDH1KD tx – kills HT-1080 cells with IDH1 knockdown; HT-1080 IDH1 knockdown viability, ATP luminescence, 48 h; Potency, µM (titrated, usually from 46.1 µM), for inactives: top-dose activity, negative = toxicity, actives largely listed as cytotoxic; AID 686971; 2% of 360,000 active;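 also: potency is read from the fitted curve at half-maximal effect; 0% = DMSO wells and -100% = cell-free medium wells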
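Using the IDH1-knockdown HT-1080 line run in the same batch and compound series as the NT line, viability after 48 h at 37 °C was determined by CellTiter-Glo luminescence and expressed as % activity.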
Starred values were filed as active, the others as inactive; ? = inconclusive; . = no result shown. Unless noted, calls follow the shape of the dose curve; as a rule, active = well fitted curve in the direction sought with a large enough effect; inconclusive = small, poorly fitted or top-dose-only effect, or another doubt; inactive = no such curve, though single readings can be large; an effect the other way counts as inactive or inconclusive. Unless noted, % is scaled to controls: 0 for no effect and ±100 for the full control effect.

SMILES	HT1080NT lethal	TDP1 cell CPT	TDP1 cell noCPT	IL1B secr inh	HT1080 IDH1KD tx
COc1ccc(CCC(=O)N2CCN(S(=O)(=O)c3ccc(OC(F)(F)F)cc3)CC2)cc1	0%	-19%	0%	-7	8%
CCCN1C(C(=O)c2ccccc2)=C(OC(=O)c2ccc(F)cc2)c2ccccc2S1(=O)=O	.	5.2µM*	4.6µM*	.	.
C/C(=N/NC(=O)c1cccs1)c1cccs1	-1%	-11%	-8%	-14	8%
Cn1cc(C(=O)c2ccc(Cl)cc2)cc1-c1nc2ccccc2n1C	?	13µM*	18µM*	-72*	?
CCc1ccc(OCC(=O)N/N=C(\C)c2ccc(-n3ccnc3)cc2)cc1	0%	?	16µM*	-21	1%
O=C(CNC(=O)c1ccccc1O)N/N=C/c1cc(Br)ccc1OC(=O)/C=C/c1ccco1	?	7.3µM*	4.6µM*	77	?
O=C(Nc1cccc(NC(=S)NC(=O)c2cccs2)c1)c1ccccc1	-17%	-12%	?	-6	?
COc1cccc(NC(=O)CN(C)C(=O)c2cc(-c3ccccc3)nc3ccccc23)c1	-14%	?	?	?	-15%
CC1=C(C(=O)OC(C)C)C(c2ccc(O)cc2)NC(=O)N1 (stereo unspecified)	0%	-1%	-4%	0	10%
CCc1ccc(C2CC(=O)N(c3ccc(F)cc3)C3=C2C(=O)OC3)cc1 (stereo unspecified)	5%	-7%	16%	-1	2%
COCCCNC(=O)C[C@@H]1C[C@@]2(C(=O)OC)CCCCC=C2N(Cc2ccc(Cl)cc2Cl)C1=O	-12%	?	16µM*	-5	-13%
Oc1ccc(Br)cc1-c1nc2cnccn2c1NC1CCCC1	-13%	?	?	-93*	-13%
COc1cccc(-c2sc3ccc(OC)cc3c2-c2ccc(C(N)=O)cc2)c1	?	?	-23%	-25	-19%
O=C(O)c1nc2nc(Cl)c(Cl)nc2[nH]1	-9%	-5%	-12%	52	-1%
Cn1cc(S(=O)(=O)c2cccc(Cl)c2)c(=O)c2cc(F)c(N3CCCCCC3)cc21	.	-9%	-15%	.	.
CC(C)NS(=O)(=O)c1ccc(NC(=O)NC2CCCCC2)cc1	-7%	-26%	-14%	-9	-11%
CC(OC(=O)c1ccc(F)cc1)C(=O)Nc1nc(-c2cccc([N+](=O)[O-])c2)cs1 (stereo unspecified)	9%	?	?	?	15%
c1cncc(CNc2nc(-c3ccoc3)nc3ccccc23)c1	.	?	21µM*	.	.
COc1ccccc1NCC(=O)NNCC(=O)Nc1ccc(F)c(Cl)c1	0%	-6%	-25%	-12	-4%
COc1cc(-c2noc(-c3ccc(N4CCN(C)CC4)c([N+](=O)[O-])c3)n2)cc(OC)c1OC	.	3.3µM*	3.3µM*	.	.
Cc1cc(C)c(NC(=O)COC(=O)C2=COCCO2)c(Cl)c1	-1%	11%	-2%	6	-2%
O=S(=O)(Nc1ccc(N=Nc2ccccc2)cc1)c1ccccc1	15%	?	?	-88*	-15%
C=CCN(CC=C)c1ccc(/C=C/c2ccnc3ccccc23)cc1	.	18µM*	?	.	.
Cc1cc2nc(-c3ccc[nH]c3=O)[nH]c2cc1C	18µM*	7.3µM*	10µM*	-14	18µM*
Nc1oc2ccccc2c1C(=O)Cc1ccccc1O[C@@H]1O[C@H](CO)[C@@H](O)[C@H](O)[C@H]1O	13%	21%	5%	-3	1%
SMILES	HT1080NT lethal	TDP1 cell CPT	TDP1 cell noCPT	IL1B secr inh	HT1080 IDH1KD tx
CCCCn1c(N)c(-c2nc3ccccc3o2)c2c([N+](=O)[O-])nn(C)c(=O)c21	17%	0%	17%	-12	14%
O=S1(=O)c2ccc(Br)cc2N2CCC[C@@H]2CN1Cc1ccc(Cl)cc1	6%	?	?	-3	5%
CC(OC(=O)c1n[nH]c2ccccc12)C(=O)Nc1ccccc1[N+](=O)[O-] (stereo unspecified)	-2%	?	15µM*	6	0%
Cn1c(=O)cc(SCC(=O)Nc2cccnc2)c2ccccc21	1%	?	?	38	-3%
CCCCCC(NC(=O)C1CCN(C(=O)[C@@H](NS(=O)(=O)c2ccc(C)cc2)C(C)C)CC1)C(=O)O (stereo partly specified)	1%	7%	1%	4	?
COc1ccc(-c2nc3ccccc3s2)cc1NC(C)=O	-5%	21%	-5%	34	0%
Cc1ccc(S(=O)(=O)N(C)CC(O)Cn2c3ccccc3c3ccccc32)cc1 (stereo unspecified)	?	?	?	-19	?
COc1ccc(-c2[nH]c(-c3ccc(Cl)cc3)nc2SCC(=O)NCC2CCCO2)cc1 (stereo unspecified)	.	10µM*	7.3µM*	.	.
Cc1ccccc1OCC(=O)Nc1ccc2c(c1)C(=O)c1ccccc1C2=O	4%	0%	0%	-2	6%
C[C@@H]1COc2cc(N3CCC[C@H]3CO)ccc2S(=O)(=O)N1	18%	3%	1%	0	7%
CCN(CC)S(=O)(=O)c1cccc(NC(=O)c2cc(-c3cccs3)nn2-c2ccccc2)c1	12%	21µM*	15µM*	7	0%
O=C(N/N=C/c1ccccn1)c1cc(-c2ccc3ccccc3c2)n[nH]1	?	?	?	34	16µM*
CC(C(=O)NC1C=CS(=O)(=O)C1)N1C(=O)/C(=C\c2ccccc2)SC1=S (stereo unspecified)	-3%	?	?	-62*	-3%
COc1cnc(-c2ccccn2)nc1Sc1ccccc1	?	1.5µM*	1µM*	49	-18%
CCCCCn1c(=O)[nH]c2cc(C(=O)N3CCN(c4ccc(F)cc4)CC3)ccc2c1=O	?	?	8.2µM*	7	0%
CCOC(=O)[C@]12CCCC=C1N(Cc1ccccc1)C(=O)[C@H](CC(=O)N1CCCC1)C2	-3%	-17%	?	5	-2%
Cc1nnc(NC(=O)CN2CCN(Cc3ccc(F)cc3Cl)CC2)s1	-6%	-22%	-1%	31	-2%
